TbPYK inhibitor – inhibitors of Trypanosoma brucei pyruvate kinase | Potency, µM (highest dose often 76.8 µM), for the others: at the highest dose activity, negative = inhibition, actives largely listed as inhibitors | TbPYK enzyme, Kinase-Glo Plus ATP luminescence, 45 min | AID 624173 | 0.12% of 410,000 active | Q57TT1; also: potency is read from the fitted curve at half-maximal effect; % is scaled to controls: 0 for no effect and ±100 for the full control effect; nearly all actives have a fitted effect of over 50% in size
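Enzyme and substrate buffer are dispensed first and compound is pin-transferred. ADP at 130 uM final then starts the reaction, which runs 45 min at room temperature. Detection reagent is added for 10 min before luminescence is imaged.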
LmPK inh – LmPK (Leishmania mexicana) enzyme inhibition | Q27686 | purified LmPK, Kinase-Glo ATP luminescence, 1 h | Potency, µM (top dose mostly 57.5 µM), for the others: top-dose activity change, negative = inhibition, actives largely listed as inhibitors | 0.37% of 290,000 active; also: potency is read from the fitted curve at half-maximal effect; % is scaled to controls: 0 for no effect and ±100 for the full control effect
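Screened at intermediate enzyme activity to detect both inhibitors and activators: LmPK at 0.1 nM, with a 0.5 nM enzyme column as activation reference. PEP 0.5 mM, ADP 0.1 mM; ATP detected by luminescence after 1 h.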
Giardia FBPA inh – inhibitors of Giardia lamblia fructose-1,6-bisphosphate aldolase | purified Giardia FBPA | Potency, µM (series often up to 59.6 µM), for the others: at the top dose activity, negative = inhibition, most hits filed as inhibitors | 0.71% of 290,000 active | AID 2451; also: potency is read from the fitted curve at half-maximal effect; % is scaled to controls: 0 for no effect and ±100 for the full control effect; nearly all actives have a fitted effect of over 55% in size
Target sequence (A8B2U2 whole entry, looked up): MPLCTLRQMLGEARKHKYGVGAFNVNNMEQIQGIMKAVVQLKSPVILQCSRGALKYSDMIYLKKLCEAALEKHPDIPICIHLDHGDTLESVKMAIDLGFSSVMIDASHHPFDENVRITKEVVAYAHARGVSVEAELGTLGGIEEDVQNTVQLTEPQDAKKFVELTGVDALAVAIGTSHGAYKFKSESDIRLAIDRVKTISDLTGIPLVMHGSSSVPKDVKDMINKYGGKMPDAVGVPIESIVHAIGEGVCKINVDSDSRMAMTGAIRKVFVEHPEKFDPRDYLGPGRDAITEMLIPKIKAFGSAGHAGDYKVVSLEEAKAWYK
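Giardia FBPA (40 nM reagent) was preincubated 10 min at RT with compound (up to 57.5 uM final), then substrate plus GAPDH/TPI/NAD/arsenate coupling system with diaphorase/resazurin was added; resorufin fluorescence (525/598 nm) was read after 20 min.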
Shiga toxin inh – blocks Shiga toxin action in Vero cells; Vero cells, Shiga toxin protein synthesis inhibition reporter; inhibition, % at 38.7 µM; 9.2% of 290,000 active; AID 2315; in the data active = inhibition mostly above about 28%, no sharp cut-off; inactive = mostly below about 43%; also: 0% is about no effect
RE007 growth inh – less growth of the S. pombe RE007 Vpr strain; AID 651644; 0.21% of 360,000 active; S. pombe RE007 Vpr strain, BacTiter-Glo ATP luminescence, 24 h; Potency, µM (doses to about 92.2 µM), without a hit: top-dose activity change, negative = less growth, actives largely listed as inhibitors; active = well fitted falling curve with a large enough effect; inconclusive = small, poorly fitted or top-dose-only effect; inactive = no such curve, though single readings can be large or run the other way; also: potency is read from the fitted curve at half-maximal effect; % is scaled to controls: 0 for no effect and ±100 for the full control effect; nearly all actives have a fitted effect of over 50% in size
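Fission yeast strain RE007, carrying one chromosomally integrated HIV-1 vpr copy, was seeded at OD 0.01 in PMG+AL medium with 23 nL pinned compound. After 24 h at 30 °C and 99% humidity, viability was read by BacTiter-Glo luminescence.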
Cycloheximide cs – affects cycloheximide protein synthesis inhibition readout, counter-screen | max response, % | 12% of 300,000 active | AID 2314 | cell reporter, cycloheximide protein synthesis inhibition counterscreen; in the data active = max response mostly above about 13%, no sharp cut-off; inactive = mostly below about 14%; also: read at 38.3 µM for the half of the compounds with a filed dose; 0% is about no effect
* hit, by the source's call; ? = inconclusive; / = not tested or not shown; + = active, no number; [ ] = dose if it differs, or a comment. This is one part of a sample in which hits are shown more often than they occur. Unless noted, calls follow the shape of the dose curve; as a rule, active = well fitted curve in the direction sought with a large enough effect; inconclusive = small, poorly fitted or top-dose-only effect, or another doubt; inactive = no such curve, though single readings can be large; an effect the other way counts as inactive or inconclusive.

SMILES | TbPYK inhibitor | LmPK inh | Giardia FBPA inh | Shiga toxin inh | RE007 growth inh | Cycloheximide cs
Cc1ccccc1OCCSc1nc(C)c(Cc2ccccc2)c(=O)[nH]1 | 2% | / | / | / | / | /
COc1cccc(Nc2nnc(SCC3CCCCO3)s2)c1 (configuration not stated) | 4% | 6% | -11% | 53* | 3% | 53*
Cc1ccc(C)c(Cn2nnc(C(=O)NCc3ccccc3)c2N)c1 | 1% | / | / | / | / | /
CCOC(=O)[C@@H]1[C@H]2COc3cc(OC)ccc3[C@@H]2N2C(=O)N(c3ccc(Cl)cc3)C(=O)[C@@]12C | 97% | -1% | -4% | 29* | 1% | 16*
O=C(CCCN1C(=O)[C@H]2CC=CC[C@H]2C1=O)NCc1nc(-c2ccc(Cl)cc2)no1 | 5% | -15% | / | 14 | 2% | -3
O=C(Nc1ccc2c(c1)nc1n2CCSC1)c1ccco1 | -5% | -28% | -21% | 34 | -6% | 12
O=C(COC(=O)c1cccc(F)c1)Nc1ccc2c(c1)OCCO2 | -1% | / | / | / | -20% | /
Cc1cc(Br)c2c(c1)=C(c1sc(N3CCCCCC3)nc1O)C(=O)N=2 | 0% | -3% | 1% | 63* | -8% | 17*
CC(OC(=O)c1ccc(S(=O)(=O)NCc2ccco2)cc1)C(=O)Nc1ccc(Cl)cn1 (configuration not stated) | -2% | 6% | -2% | 68* | 0% | 38*
CCC(=O)Nc1ccc(-c2csc(NNC(C)=O)n2)cc1 | -6% | 0% | -12% | 2 | 10% | -1
O=C(Nc1ccc(Br)cc1)c1ccc(CSC2=NCCS2)cc1 | -3% | 5% | -1% | 80* | -13% | 61*
O=c1[nH][nH]c(=S)n1C1CCCCC1 | 2.5µM* | ? | 20µM* | -14 | -1% | -1
O=C(Nc1nnc(/C=C/c2ccccc2)s1)c1ccco1 | -3% | 3% | 3% | 63* | -3% | 30*
CNC(=O)c1ccsc1NC(=O)c1ccc2c(c1)CCCC2 | 0% | -9% | -11% | 35 | -3% | 23*
COc1cc(C)ccc1S(=O)(=O)NC(=O)C1(C)CCN1C(=O)C1(c2ccc(Cl)cc2)CCC1 (configuration not stated) | 6% | / | / | / | -7%[18.4 µM] | /
COc1cc(/C=C/C(=O)OCC(=O)N2CCC(C)CC2)ccc1OCC#N | -1% | / | / | / | 6% | /
CC1Oc2ccccc2N(CC(=O)N2CCCCCC2)C1=O (configuration not stated) | -1% | -5% | 11% | -17 | 2% | 7
COc1ccccc1CNC(=O)Cn1c(=O)oc2cc(S(=O)(=O)N3CCC(C)CC3)ccc21 | -6% | / | / | / | / | /
Cc1cnc(NC(=O)CCCSc2nc3ccccc3s2)s1 | -2% | -1% | 2% | 31 | 4% | -3
CC1CCN(C(=O)COc2ccc(S(=O)(=O)N3CCOCC3)cc2)CC1 | 4% | / | / | / | 0% | /
COc1ccc2c(Cl)c(-c3nnc4n3CCCCC4)sc2c1 | -6% | 10% | 11% | 34 | -22% | 25*
Cc1ccc(O)c(-c2cc(-c3ccccc3[N+](=O)[O-])[nH]n2)c1 | 4% | 1% | -5% | 44* | -12% | 20*
Cc1cc(Cl)ccc1OCc1n[nH]c(=S)n1C1CCCCC1 | ? | 13µM* | 29% | 16 | -18% | -1
COC(=O)c1ccccc1NC(=O)Cn1c(=O)n(-c2ccc(C)cc2)c(=O)c2ccccc21 | 2% | / | / | / | / | /
O=C(COc1ccccc1F)Nc1ccc(S(=O)(=O)N2CCCC2)cc1 | -4% | / | / | / | 0% | /
SMILES | TbPYK inhibitor | LmPK inh | Giardia FBPA inh | Shiga toxin inh | RE007 growth inh | Cycloheximide cs
COc1ccc(NC(=O)CCOc2ccccc2)cc1 | -14% | -2% | 0% | 117* | -11% | 65*
Oc1[nH]c2ccccc2c1N=Nc1ccc(F)cc1 | -6% | -12% | 0% | 66* | -13% | 21*
COc1ccc(C(=O)Nc2cc(C(=O)c3ccccc3)c(C)oc2=O)cc1 | -24% | 3% | -16% | 29 | 11µM* | 11
Cc1ccccc1OCCCC(=O)NC1CCCCC1 | 0% | 0% | 18% | / | 23% | 13*
COC(=O)c1ccc(Nc2nc(-c3ccc(C)cc3)nc3ccccc23)cc1 | 6% | / | / | / | / | /
O=c1cc(-c2ccccc2)oc2ccc(Cl)cc12 | -3% | / | / | / | 3% | /
C/C=C/c1ccc(OC)cc1 | / | / | 6% | / | / | /
COc1ccccc1Oc1nc2c(C)cccn2c(=O)c1/C=C(\C#N)c1nc2ccccc2[nH]1 | 2% | / | / | / | / | /
CC1CCC(C(=O)NC(C(=O)OCC(=O)c2ccc(Br)cc2)C(C)C)CC1 (configuration not stated) | -4% | / | / | / | / | /
CCc1c(-c2ccccc2)nc2nc(C)c(C)nn12 | -3% | -1% | -4% | -8 | -3% | -3
Cc1cc2oc(=O)cc(CN3CCCCC3C)c2cc1C (configuration not stated) | -10% | -4% | -17% | 1 | 10% | -1
Cc1ccc(C(=O)CSc2nnnn2-c2ccccc2)o1 | 0% | -3% | -5% | 49* | 2% | 25
COc1ccccc1CNc1ccnc(-c2ccc(N(C)C)cc2)n1 | / | / | -21% | / | / | /
O=C(CSc1nc(O)c(C2CCCCC2)c(=O)[nH]1)NCC1CCCO1 (configuration not stated) | -1% | -2% | -5% | 66* | 15% | 29*
CCN(CC(=O)Nc1sc2c(c1C#N)CCC(C)C2)CC(=O)NC1CCS(=O)(=O)C1 (configuration not stated) | -16% | 1% | -12% | 42* | 6% | 19*
COCCN(C(=O)Nc1ccc(OC)cc1)c1nc2ccccc2s1 | 4% | 2% | -8% | 42* | 9% | 18*
O=C(NC(=S)NCCc1ccccn1)c1ccccc1 | -8% | 1% | -13% | 95* | -21% | 58*
Cc1ccc(NC(=O)Cn2c(=O)n(CCCCC(=O)NCc3ccccc3Cl)c(=O)c3ccccc32)cc1C | 5% | / | / | / | / | /
Cc1ccc(C(C)C)c(OCc2ccc(C(=O)N/N=C/c3ccc(O)c(O)c3)cc2)c1 | 2% | -5% | ? | 59* | 1% | 14*
CCC(NC(=O)c1cc(COc2ccc(Cl)cc2OC)on1)c1ccncc1 (configuration not stated) | 1% | 1% | / | 76* | -5% | 38*
O=S(=O)(c1ccccc1)N1CCN(c2nc3ccccc3s2)CC1 | 2% | 4% | -1% | 24 | 5% | 12
O=C(Nc1nc2ccccc2[nH]1)C1CC(=O)N(c2ccc3c(c2)OCCO3)C1 (configuration not stated) | -2% | 5% | -7% | 42 | 3% | 28*
O=C(CS(=O)c1ccc(F)cc1)N1CCOCC1 (configuration not stated) | 3% | -5% | 16% | 1 | 3% | -5
COc1ccc(-n2cc(C(=O)c3ccc4ccccc4c3O)cn2)cc1 | -3% | 6% | 1% | 4 | 2% | 18
COC(=O)c1ccc2c(=O)n(C3CCCCC3)c(SCC#N)nc2c1 | -1% | -4% | 2% | 71* | 8% | 14
O=C(CSc1ccccc1)NC1CCCCCC1 | 1% | -4% | 7% | 118* | 6% | 49*

From PubChem BioAssay
